Screening data deposited in PubChem BioAssay by National Center for Advancing Translational Sciences (NCATS).
Compounds with a hit are over-represented: about 19% of the library has one in this group of screens.
DT40 TDP1 no CPT: qHTS for Inhibitors of human tyrosyl-DNA phosphodiesterase 1 (TDP1): qHTS in cells in absence of CPT | Potency, µM (series often up to 46.2 µM), for inactives: at the top dose activity change, negative = growth inhibition, most hits filed as inhibitors | DT40 Tdp1-/- hTDP1 cells, no CPT, ATP luminescence, 48 h | 420,000 compounds, 15% hits; also: potency is read from the fitted curve at half-maximal effect; nearly all actives have a fitted effect of over 55% in size
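Luminescent ATP content (CellTiter-Glo) served as the growth readout. Knockout chicken DT40 cells expressing human TDP1 were exposed to compounds without camptothecin for a minimum 48 hr at 37 °C.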
HT1080 IDH1KD tx: HT-1080 IDH1 knockdown cell toxicity (counter line). HT-1080 IDH1 knockdown viability, ATP luminescence, 48 h. Potency, µM (highest dose often 46.1 µM), without a hit: at the highest dose activity, negative = toxicity, hits mostly cytotoxic. 360,000 compounds, 2% hits. AID 686971;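 also: potency is read from the fitted curve at half-maximal effect; 0% = DMSO wells and -100% = cell-free medium wells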
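Cytotoxicity counter-line: IDH1KD HT-1080, 48 h, CellTiter-Glo. Curves classed by r2, magnitude and activity.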
HT1080NT lethal: kills 2HG-producing HT-1080-NT fibrosarcoma cells | 360,000 compounds, 1.6% hits | HT-1080-NT fibrosarcoma viability, CellTiter-Glo ATP luminescence, 48 h | Potency, µM (doses to about 46.1 µM), for the others: at the highest dose activity, negative = less viability, actives largely listed as cytotoxic;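 also: NT is the 2HG producing partner of a matched IDH1 knockdown line; potency is read from the fitted curve at half-maximal effect; 0% = DMSO-treated cells and -100% = media-only wells without cells; nearly all actives have a fitted effect of over 55% in size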
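Compounds were tested in concentration-response format on HT-1080-NT cells for 48 hours at 37 degrees C. Cell viability came from CellTiter-Glo luminescence; curves were classified by r2, response magnitude and activity.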
DT40 TDP1 CPT: DT40-hTDP1 cell growth loss with CPT. Potency, µM (doses to about 46.2 µM), without a hit: top-dose activity change, negative = growth inhibition, actives largely listed as inhibitors. 420,000 compounds, 12% hits. chicken DT40 Tdp1-/-;hTDP1 cells + 20 nM CPT, ATP luminescence, 48 h; also: potency is read from the fitted curve at half-maximal effect; nearly all actives have a fitted effect of over 55% in size
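Cell growth measured by CellTiter-Glo luminescence after a minimum 48 h, 37 C compound exposure with 20 nM CPT in Tdp1-knockout DT40 cells stably expressing hTDP1, seeded 400/well; qHTS titration format.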
IL1B secr inh: inflammasome signaling inhibition, IL-1 beta readout. THP-1 LPS/ATP IL-1B secretion, AlphaLISA, 16 h; active compounds read low. activity change, % at 57.5 µM. 360,000 compounds, 4.7% hits. AID 743279; in the data active = activity change below about -50%; inconclusive = mostly about -30% to -49%
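Secreted IL-1B measured by AlphaLISA bead assay after 16 h compound exposure of THP-1 cells; compounds (final up to 57.5 uM) added 1 h before LPS (250 ng/mL) and ATP (1.25 mM) stimulation; lower signal means less secretion.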
The depositor's hits bear a star; ? = inconclusive; . = not tested or not shown; [ ] = remark or other dose. Unless noted, calls follow the shape of the dose curve; as a rule, active = well fitted curve in the direction sought with a large enough effect; inconclusive = small, poorly fitted or top-dose-only effect, or another doubt; inactive = no such curve, though single readings can be large; an effect the other way counts as inactive or inconclusive. Unless noted, % is scaled to controls: 0 for no effect and ±100 for the full control effect.

SMILES	DT40 TDP1 no CPT	HT1080 IDH1KD tx	HT1080NT lethal	DT40 TDP1 CPT	IL1B secr inh
COc1ccc(CNc2ccc([N+](=O)[O-])cc2C)cc1	-28%	-5%	1%	?	-8
Cc1cc(C)n(-c2nnc(C)n2/N=C/c2ccccc2OCc2ccccc2Cl)n1	21µM*	-23%	-6%	?	-6
COc1ccccc1C(=O)NC(=O)COC(=O)c1ccc([N+](=O)[O-])cc1Cl	16%	11%	8%	12%	0
Cn1c(=O)c(C(=O)NCCc2ccc(Cl)cc2)c(O)c2ccccc21	?	-3%	2%	?	0
CCOC(=O)C1=C(N)Oc2cc(O)ccc2C1c1cccc(Cl)c1 (stereo not given)	?	7.3µM*	9.2µM*	?	5
NC(Cc1ccc(Cl)cc1)c1csc(Nc2ccc(-c3ccccc3)nn2)n1 (stereo not given)	-90%	-24%	?	6.5µM*	-50*
Cc1cc(Br)c2c(c1)[C@](O)(c1cn(C)c3ccccc13)C(=O)N2C	23µM*	?	?	16µM*	-9
CCCc1nc(SCC(=O)N2CCC(C)CC2)c2c(=O)n(C)c(=O)n(C)c2n1	12µM*	10%	13%	16µM*	?
C[C@@H](c1ccccc1)N1C[C@H](COCc2ccccc2)Oc2cc(N3CCC[C@@H]3CO)ccc2S1(=O)=O	?	?	?	?	-12
CN(Cc1ccccc1)Cc1nc2c([nH]1)c(=O)n(C)c(=O)n2C	-24%	2%	-1%	?	17
CC(=O)Nc1ccc(C(=O)NNC(=O)C2C3CCCCC32)cc1 (stereo not given)	3%	4%	6%	0%	20
COc1ccc(N(CC(=O)NCc2ccncc2)S(=O)(=O)c2ccccc2[N+](=O)[O-])c(OC)c1	1%	14%	0%	-2%	19
Fc1ccc(CNC(=S)NCc2cccc(Cl)c2)cc1	?	?	?	-19%	-17
O=C1c2ccc([N+](=O)[O-])cc2S(=O)(=O)N1Cc1ccccc1	1%	-9%	2%	15%	-94*
COc1ccc2c(=O)ccoc2c1	3%	.	.	-8%	.
COc1cc([C@@H]2c3cc4c(cc3C(O[C@@H]3O[C@@H]5COC(c6cccs6)O[C@H]5[C@H](O)[C@H]3O)C3COC(=O)[C@@H]32)OCO4)cc(OC)c1O (stereo not given in full)	0.013µM*	.	.	0.012µM*	.
CC1(C)Cc2c(cnn2-c2cccc(F)c2)C(NC(=O)c2ccc[n+]([O-])c2)C1 (stereo not given)	13%	6%	1%	-5%	0
Cc1ccc(NC(=S)N2CCSC2c2cccs2)cc1 (stereo not given)	-23%	14%	-1%	?	-82*
O=C(CCCN1C(=O)/C(=C/c2cccc(Br)c2)SC1=S)Nc1ccccn1	?	7%	0%	?	?
COc1ccc(C(=O)Nc2ccc3nc(C)sc3c2)cc1OC	-17%	2%	7%	0%	-58*
CC(=O)NNC(=S)NC(=O)C(c1ccccc1)c1ccccc1	16µM*	?	?	8.2µM*	100
C=CCn1c(-c2cc3cccc(OC)c3o2)n[nH]c1=S	?	-3%	3%	?	19
CC(=O)c1ccc2cccc3c2c1N=CN3C	-12%	-14%	0%	-4%	-59*
Nc1ccn(C2OC(COP(=O)(O)O)C(O)C2O)c(=O)n1 (stereo not given)	1.2µM*	-17%	-3%	0.65µM*	27
CO[C@H]1[C@H](NC(=O)c2ccco2)c2ccccc2C12CCN(Cc1ccc3cccc(F)c3n1)CC2	?	.	.	-2%[9.04 µM]	.
SMILES	DT40 TDP1 no CPT	HT1080 IDH1KD tx	HT1080NT lethal	DT40 TDP1 CPT	IL1B secr inh
COc1ccc(CC(=O)Nc2nnc(C(C)(C)C)s2)cc1OC	16µM*	-20%	2%	?	0
CCn1c(C)c(C)c2cc(C(=O)NCCc3cc(OC)c(OC)c(OC)c3)ccc21	3.7µM*	.	.	4.1µM*	.
O=C(NCCCN1CCCC(O)C1)c1cc(COc2ccc(F)cc2F)on1 (stereo not given)	-11%	-3%	2%	-3%	-10
Cn1c(=O)c2c(nc(Oc3cccc(Br)c3)n2C)n(C)c1=O	-8%	0%	-5%	-17%	10
Cc1ccc(NC(=O)Cn2c(=O)n(-c3ccc(C)cc3)c(=O)c3ccc(C(=O)NCc4ccccc4Cl)cc32)cc1	13µM*	.	.	7.3µM*	.
Cc1cc2ccccc2n2c(SCC(=O)N3CCc4ccccc4C3)nnc12	?	9%	15%	?	-5
CCn1c(-c2cccnc2)nc2cc(NC(=O)COC)cc(C(=O)N3CCOc4ccccc4C3)c21	-12%	.	.	2%	.
Cc1cc(C)c(O)c(CN(C)Cc2cc(Cl)cc(Cl)c2O)c1	16µM*	?	?	?	-90*
C=C(CN(C)C)C(=O)c1ccc(OC2OC(COC(C)=O)C(OC(C)=O)C(OC(C)=O)C2OC(C)=O)cc1 (stereo not given)	0.58µM*	4.6µM*	?	0.46µM*	-101*
O=C(O)COc1ccc(NC(=O)c2ccc3c(c2)C(=O)N(CC2CCCO2)C3=O)cc1 (stereo not given)	-2%	1%	14%	-2%	3
Cc1ccc(NS(=O)(=O)c2cccc(C(=O)NCC(c3ccco3)N3CCCCC3)c2)cc1 (stereo not given)	?	2%	-6%	26µM*	7
CCOCCCN(Cc1ccco1)C(=O)c1cc2c(=O)[nH]c3ccc(C)cc3c2s1	12µM*	-23%	-20%	23µM*	-6
Cc1ccc(N(CC(=O)NCCSc2ccccc2)S(=O)(=O)c2ccc(F)cc2)cc1	9.2µM*	.	.	?	.
CN(C)c1cccc(C(=O)Nc2cccc(F)c2)c1	-10%	3%	8%	-6%	-15
COC(=O)c1cc2oc(C)cc2n1CC(=O)Nc1ccc(C(C)C)cc1	21µM*	.	.	7.3µM*	.
ON1C(c2ccccc2C(F)(F)F)N(O)[C@H]2CCCC[C@H]21 (stereo not given in full)	-10%	-4%	3%	4%	12
CCOC(=O)N1CCC(NC(=O)CCc2c(C)nc3ncnn3c2C)CC1	1%	10%	-1%	2%	20
CC1CCN(c2ncnc3c2cnn3Cc2ccc(Cl)cc2)CC1	18µM*	-16%	-13%	18µM*	0
